According to the supplement of paper PMC6555819:

What was measured:
Test in all cases: PBM binding z-score (relative to random genomic background probes); higher = stronger binding; sequences stand for … in GC…GCGATTGACAGCGTAGAATGAAGG
[1] = tested on: FXR:RXRa (NR concentration 270 nM, RXRa partner concentration 90 nM)
How it was run: (§1)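 Ligand-free nuclear receptor dimers were applied to custom Agilent 4×180K protein-binding microarrays whose double-stranded probes carried direct-repeat seeds, single-nucleotide variants, half-site ablations and random human genomic background sequences in 34-nt variable regions. Incubation lasted 1 h. Binding z-scores were computed against the random background probes from regression-normalized fluorescence.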

[2] = tested on: LXRa:RXRa (NR concentration 270 nM, RXRa partner concentration 90 nM)
How it was run: as §1

[3] = tested on: LXRa homodimer (NR concentration 270 nM)
How it was run: as §1

[4] = tested on: LXRb:RXRa (NR concentration 270 nM, RXRa partner concentration 90 nM)
How it was run: as §1

[5] = tested on: LXRb homodimer (NR concentration 270 nM)
How it was run: as §1

[6] = tested on: PPARa:RXRa (NR concentration 270 nM, RXRa partner concentration 90 nM)
How it was run: as §1

[7] = tested on: PPARg:RXRa (NR concentration 180 nM, RXRa partner concentration 90 nM)
How it was run: as §1

[8] = tested on: PPARg:RXRa 270nM:90nM, anti-RXR (NR concentration 270 nM, RXRa partner concentration 90 nM)
How it was run: as §1

[9] = tested on: PPARg:RXRa 30nM:10nM, anti-RXR (NR concentration 30 nM, RXRa partner concentration 10 nM)
How it was run: as §1

[10] = tested on: PPARg:RXRa 90nM:30nM, anti-RXR (NR concentration 90 nM, RXRa partner concentration 30 nM)
How it was run: as §1

[11] = tested on: PPARg:RXRa DBDmut IVT, anti-RXR (DBD mutation: RXRa K156A/R161A, NR concentration 270 nM, RXRa partner concentration 90 nM)
How it was run: as §1

[12] = tested on: PPARg:RXRa IVT, anti-PPARg (NR concentration 270 nM, RXRa partner concentration 90 nM)
How it was run: as §1

[13] = tested on: PPARg DBDmut:RXRa IVT, anti-PPARg (DBD mutation: PPARg1 K132A/R137A, NR concentration 270 nM, RXRa partner concentration 90 nM)
How it was run: as §1

[14] = tested on: PPARg DBDmut IVT, anti-PPARg (DBD mutation: PPARg1 K132A/R137A, NR concentration 270 nM)
How it was run: as §1

[15] = tested on: PPARg homodimer (NR concentration 180 nM)
How it was run: as §1

[16] = tested on: PXR:RXRa (NR concentration 270 nM, RXRa partner concentration 90 nM)
How it was run: as §1

[17] = tested on: PXR homodimer (NR concentration 270 nM)
How it was run: as §1

[18] = tested on: RARa:RXR (NR concentration 270 nM, RXRa partner concentration 90 nM)
How it was run: as §1

[19] = tested on: RARa homodimer (NR concentration 270 nM)
How it was run: as §1

[20] = tested on: RARb:RXRa (NR concentration 270 nM, RXRa partner concentration 90 nM)
How it was run: as §1

Sequence	PBM binding z-score [1]	PBM binding z-score [2]	PBM binding z-score [3]	PBM binding z-score [4]	PBM binding z-score [5]	PBM binding z-score [6]	PBM binding z-score [7]	PBM binding z-score [8]	PBM binding z-score [9]	PBM binding z-score [10]	PBM binding z-score [11]	PBM binding z-score [12]	PBM binding z-score [13]	PBM binding z-score [14]	PBM binding z-score [15]	PBM binding z-score [16]	PBM binding z-score [17]	PBM binding z-score [18]	PBM binding z-score [19]	PBM binding z-score [20]
TCTAGTTGATCACGGAGGTCACACACGACGGGTA	2.88	3.08	1.8	3.27	0.399	3.76	2.09	3.19	3.41	2.99	1.39	2.26	0.727	1.1	2.02	4.29	1.44	4.94	0.922	3.24
AGCATGAGGTTATACGTAGATCAGGGAAGAAAGT	1.93	1.8	0.246	1.47	0.257	2.43	0.933	0.729	0.259	0.586	0.656	0.149	0.86	0.438	0.658	0.995	0.948	1.38	0.699	1.46
CCGACTGGGGCAAAGGTTGCCATACTCAGTACGA	-0.0811	-0.081	-0.3	0.302	-1.06	4.05	9.16	7.89	7.65	8.16	4.21	4.73	-0.511	-0.658	0.733	0.388	-0.135	1.14	-0.228	1.03
GGAACGATGGCATTCGAGTTGATAGCATGGCGAT	-0.471	-0.604	-0.706	-0.979	-1.12	-0.689	0.643	-0.465	-0.325	-0.434	-0.377	-0.247	-0.636	-0.427	-0.633	-0.0726	-0.789	-0.647	-0.81	-0.501
CCTAGCAGGCCAATCTGGTTCACTCAAGGCTTGA	-0.121	0.131	-0.596	-0.16	-0.887	0.0157	-0.419	-0.488	-0.776	-0.865	1.85	0.21	-1.28	-0.685	-0.281	0.784	-0.545	0.161	-0.882	0.201
TCTTGTAGATCAAGCCGGTTAAGAAAGCCTGAGT	0.845	0.416	-0.282	0.245	-0.0874	0.538	-0.597	1.31	2.88	1.97	1.95	0.218	-0.157	-0.013	0.0807	0.392	0.0295	0.402	-0.0189	0.123
TAGCCAAGGTCATGGGCCAGTATACCACGCGAAC	7.33	5.41	0.809	4.45	0.229	6.11	5.96	6	2.19	4.55	1.56	3.66	0.971	1.48	2.86	4.24	0.572	4.73	0.369	5.36
TCATGTAGGTAAAAGGTGAAAGTCGGTGTGGTAA	1.69	1.64	0.309	1.98	0.274	5.78	9.58	8.82	8.8	9.11	5.39	5.6	0.711	0.765	2.48	1.67	0.518	2.72	1.33	1.81
ACTTACGGATCAACGAGGTTATAGCACGCGTATA	0.716	0.914	0.686	1.25	0.594	1.47	0.98	0.564	0.453	0.486	0.402	0.468	0.823	0.952	0.607	1.41	0.695	1.5	1.25	0.645
CCTACTGGGCCAAAGGTCATTGGTTCCAATGCTC	5.06	5.15	4.28	4.94	0.631	6.49	11.6	9.63	10.5	10.3	5.02	6.55	0.0482	-0.387	2.89	5.41	2.21	6.04	0.819	4.51
GATACAGGGTCAAGGCCAGACTACGCGTATTGAT	6.8	3.95	0.21	3.72	-0.0563	5.69	6.16	5.88	2.85	4.87	2.8	3.83	0.238	0.461	2.54	4.03	0.191	4.98	0.813	4.6
ACTAGTTGGTCAGCTGAGATCACACACAATTCGG	-0.123	-0.166	-0.172	0.118	0.186	-0.138	0.977	0.171	0.202	0.195	0.753	0.741	1.02	0.509	-0.286	0.0807	-0.161	0.321	0.12	0.946
CAAACTAGGTCAGGAAAGGTCAAAGTCGAATGAC	6.17	6.74	6.35	6.12	1.93	6.08	8.46	6.82	4.45	6.88	7.59	8.02	3.96	1.14	6.11	6.57	2.16	6.83	3.88	5.36
AGAATGCGGTTATTAAGATCAGGGAATTGCGGTC	-0.258	-0.138	-0.259	-0.43	-0.728	-0.484	0.0333	-0.202	-0.149	-0.182	-0.161	0.143	-0.136	-0.574	-0.18	-0.396	0.0419	-0.457	0.329	-0.0684
